# High-throughput results as filed in PubChem BioAssay.
# RGS8-Gao: regulators of human RGS8-Galphao interaction | response (percent of control binding), % at 10 µM | actives 0.34% (n = 220,000) | P09471 | multiplexed bead flow cytometry, RGS8-Galphao binding; actives lie on both sides; in the data active = response below about 60% or above about 140%; inactive = in between;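 note: Galphao activated as the GDP aluminium fluoride complex binding bead-coupled RGS8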
# Target sequence (P09471 whole entry, looked up): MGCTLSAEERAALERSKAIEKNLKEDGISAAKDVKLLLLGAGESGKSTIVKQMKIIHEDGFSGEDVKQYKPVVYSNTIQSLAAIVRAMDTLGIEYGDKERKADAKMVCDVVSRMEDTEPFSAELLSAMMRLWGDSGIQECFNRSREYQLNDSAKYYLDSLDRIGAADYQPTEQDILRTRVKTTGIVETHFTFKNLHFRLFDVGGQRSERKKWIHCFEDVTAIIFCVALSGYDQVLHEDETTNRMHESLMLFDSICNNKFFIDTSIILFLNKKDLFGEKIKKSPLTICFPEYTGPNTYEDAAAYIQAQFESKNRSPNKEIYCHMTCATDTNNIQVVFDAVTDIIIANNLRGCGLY
# RGS7-Gao: modulates binding of RGS7 to human Galphao; P09471; Multiplexed bead flow cytometry; actives lie on both sides; binding response (% of control), % at 10 µM; actives 0.35% (n = 220,000); in the data active = binding response below about 49% or above about 150%; inconclusive = no clear call, values can overlap the other calls; inactive = in between;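 note: fluorescent Galphao held in activated GDP-AlF4 state binding bead-coupled RGS7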
# RGS4-Gao reg: human RGS4-Galphao interaction regulation; Multiplexed bead flow cytometry, RGS4-Galphao binding; actives lie on both sides; binding response (% of control), % at 10 µM; actives 0.33% (n = 220,000); AID 1415; in the data active = binding response below about 49% or above about 150%; inactive = in between;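 note: fluorescent Galphao activated with aluminum fluoride binding bead-coupled RGS4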
# GSH fluor: GSH bead compound fluorescence profile; GSH beads flow cytometry, compound fluorescence 488/530 nm; stronger effect = higher value; fluorescence (KMESF) at 10 µM; actives 0.25% (n = 190,000); AID 1776; in the data active = fluorescence above about 89;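 note: glutathione beads carrying GST-tagged Bcl family fusion proteins plus one bare bead set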
# Avidin fluor: compound fluoresces at 488/530 nm on avidin beads | compound fluorescence 488/530 nm, flow cytometry; stronger effect = higher value | fluorescence (KMESF) at 10 µM | actives 0.38% (n = 220,000); in the data active = fluorescence above about 47
# RGS16-Gao HTS: modulates binding between human RGS16 and Galphao | O15492+P09471 | bead-based flow cytometry RGS16-Galphao binding, fluorescence; actives lie on both sides | binding response (% of control), % at 10 µM | actives 0.38% (n = 220,000);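 note: Galphao activated by GDP with aluminum fluoride before binding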
# RGS4-Gao HTS: modulates binding between human RGS4 and Galphao; shares compounds with RGS16-Gao HTS; multiplexed bead flow cytometry, RGS–Galpha-o binding; RGS4–Galpha-o binding response, % at 10 µM; actives 99% (n = 1,600); AID 1504;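 note: fluorescently labeled Galpha-o bound to GDP with aluminium fluoride binding biotinylated RGS beads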
# Target sequence (P09471 whole entry, looked up): as above
# Target sequence (P49798 whole entry, looked up): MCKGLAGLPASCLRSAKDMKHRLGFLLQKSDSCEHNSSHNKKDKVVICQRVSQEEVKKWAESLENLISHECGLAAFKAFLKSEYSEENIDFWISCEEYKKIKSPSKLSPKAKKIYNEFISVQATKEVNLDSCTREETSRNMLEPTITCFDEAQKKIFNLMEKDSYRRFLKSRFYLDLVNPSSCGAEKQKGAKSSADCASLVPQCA
# Biotin-avidin: counter-screen: compounds disrupting biotin binding to avidin beads. AID 1783. shares compounds with RGS16-Gao HTS. 1,700 tested, under 10 active. inhibition, % at 10 µM. streptavidin beads, fluorescein-biotin binding, flow cytometry;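 active = inhibition above 50%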;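 note: median green fluorescence of gated singlet beads compared with DMSO control wells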
# RGS8-Gao single: RGS8-Galphao interaction regulation, single point confirmation | actives 3% (n = 1,700) | bead-based flow cytometry RGS8-Galphao binding, fluorescence; actives lie on both sides | binding response (% of control), % at 10 µM | shares compounds with RGS16-Gao HTS | AID 1836; in the data active = binding response below about 72% or above about 130%; inactive = in between;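 note: Galphao activated as GDP AlF4 complex before binding bead RGS8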
# RGS7-Gao single: confirmation of regulators of human RGS7-Galphao interaction | shares compounds with RGS16-Gao HTS | bead-based flow cytometry RGS7-Galphao binding; actives lie on both sides | response (percent of control binding), % at 10 µM | actives 7.8% (n = 1,700) | AID 1837; in the data active = response below about 75% or above about 130%; inactive = in between;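 note: fluorescent Galphao activated with GDP and aluminum fluoride binding bead-coupled RGS7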
# RGS16-Gao single: RGS16-Galphao interaction regulation, single point confirmation; actives 4% (n = 1,700); shares compounds with RGS16-Gao HTS; response (% of control binding), % at 10 µM; bead-based flow cytometry, RGS16-Galphao binding; actives lie on both sides; in the data active = response below about 74% or above about 130%; inactive = in between;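 note: Galphao activated as the GDP aluminium fluoride complex binding bead-coupled RGS16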
# RGS4-Gao confirm: confirmation of regulators of human RGS4-Galphao interaction. shares compounds with RGS16-Gao HTS. RGS4-Galphao binding, multiplexed bead flow cytometry; actives lie on both sides. binding response (% of control), % at 10 µM. actives 4% (n = 1,700). AID 1840; in the data active = binding response below about 74% or above about 130%; inactive = in between
# RGS19-Gao single: confirmation of regulators of human RGS19-Galphao interaction | shares compounds with RGS16-Gao HTS | bead-based flow cytometry RGS19-Galphao binding; actives lie on both sides | response (percent of control binding), % at 10 µM | actives 5% (n = 1,700); in the data active = response below about 50% or above about 160%; inactive = in between
# Numbers stand for hits; - = inactive; ? = inconclusive; . = no result given; [ ] = dose if it differs, or a comment. In the library only some 1.2% were active in any assay of this set; here they are far more common. Unless noted, the rule behind the calls is not given here.
SMILES,RGS8-Gao,RGS7-Gao,RGS4-Gao reg,GSH fluor,Avidin fluor,RGS16-Gao HTS,RGS4-Gao HTS,Biotin-avidin,RGS8-Gao single,RGS7-Gao single,RGS16-Gao single,RGS4-Gao confirm,RGS19-Gao single
Oc1[nH]c2ccccc2c1N=Nc1ccccc1,-,?,-,.,-,-,.,.,.,.,.,.,.
O=c1ccc2cc(S(=O)(=O)N3CCN(c4cc(Cl)ccc4Cl)CC3)ccc2o1,.,.,.,-,.,.,.,-,-,-,-,-,-
CC(C)(C)Nc1nc(Oc2ccc(=O)n(-c3ccccc3)n2)nc(N2CCOCC2)n1,.,.,.,-,.,.,.,-,-,-,-,-,-
CCCCN(CCCC)S(=O)(=O)c1ccc(NC(=O)c2ccc([N+](=O)[O-])cc2Cl)cc1,-,-,-,-,-,304.1[activator],113.4,-,-,-,-,-,-
COC(=O)CCC(=O)NNC(=O)c1ccc(Cl)cc1Cl,-,175[activator],-,-,113,-,104,.,.,.,.,.,.
COC(C[C@H]1O[C@H]1C(=O)COCc1ccccc1)OC,-,?,-,.,-,-,.,.,.,.,.,.,.
CCOC(=O)C1(Cc2ccccc2C(F)(F)F)CCN(C2CCN(C(C)C)CC2)CC1,-,-,-,-,-,-,.,.,.,.,.,.,.
ClCC1=Nc2cccc3cccc(c23)N1,-,?,-,.,-,-,.,.,.,.,.,.,.
COc1ccc(OCC(=O)Nc2ccccc2OC)cc1,153[activator],-,-,-,-,-,116,-,-,-,-,-,-
N#CCCSCc1ccc(C(=O)O)o1,-,-,-,-,-,-,.,.,.,.,.,.,.
CC(C)CC(=O)NC(C)C(c1cccs1)N1CCOCC1 (configuration not stated),-,?,-,.,-,-,.,.,.,.,.,.,.
O=C(NNc1cc(N2CCOCC2)nc(N2CCOCC2)n1)c1ccc(Cl)cc1Cl,23,12,21,-,-,10,.,-,-,-,-,-,-
COc1cc(-c2cc(C(=O)NN3CCN(C)CC3)c3ccccc3n2)cc(OC)c1OC,-,-,-,-,-,282[activator],111,-,-,-,-,-,-
CCOc1c(O)ccc(C2NC(=O)N(C)C(C)=C2C(=O)OC)c1[N+](=O)[O-] (configuration not stated),-,435.6[activator],-,-,168,-,130.4,-,-,-,-,-,-
COC(=O)C(C)NC(=O)C(C)NC(=O)OCc1ccccc1 (configuration not stated),.,.,.,-,.,.,.,-,-,-,-,-,-
CC1CN(S(=O)(=O)c2ccc(C(=O)Nc3nnc(-c4ccccn4)o3)cc2)CC(C)O1 (configuration not stated),12,-18,15,-,-,9.5,.,-,-,-,-,-,-
O=C(CCC(=O)OCc1ccc(Cl)cc1)Nc1cccc([N+](=O)[O-])c1,58,46,-,-,-,-,51,.,.,.,.,.,.
Cc1ccc(-c2nn(CCC(=O)O)cc2CCC(=O)O)cc1,-,-,-,-,-,-,.,.,.,.,.,.,.
COc1cc2c3c(c1OC)C1(C=CC(=O)C=C1)CC3N(C(=O)CCC(=O)O)CC2 (configuration not stated),-,?,-,.,-,-,.,.,.,.,.,.,.
Cc1ccc(C(=O)C2Oc3ccccc3C3CC(c4ccc(C)cc4)=NN23)cc1 (configuration not stated),57.0,-,-,-,-,-,79.4,-,-,-,-,-,-
CC(=O)NNc1cc(N2CCOCC2)nc(N2CCOCC2)n1,-,?,-,-,-,-,.,.,.,.,.,.,.
O=C(C1CCC(CNS(=O)(=O)c2cccs2)CC1)N1CCCCC1 (configuration not stated),-,-,-,-,-,-,.,.,.,.,.,.,.
Cc1cc(C)nc(N2CCC(C(=O)NNC(=O)c3ccc(Cl)cc3)CC2)n1,-,?,-,.,-,-,.,.,.,.,.,.,.
COc1ccc(Cl)cc1C(=O)NNC(=O)CSc1nnnn1C,-,-,-,-,-,-,.,.,.,.,.,.,.
O=C(CSc1nn(-c2ccc(F)cc2)c(=S)s1)NC(=O)NCc1ccco1,-,-,-,-,-,19,74,-,-,-,-,-,-
SMILES,RGS8-Gao,RGS7-Gao,RGS4-Gao reg,GSH fluor,Avidin fluor,RGS16-Gao HTS,RGS4-Gao HTS,Biotin-avidin,RGS8-Gao single,RGS7-Gao single,RGS16-Gao single,RGS4-Gao confirm,RGS19-Gao single
COC(=O)C1=C(C(=O)OC)[C@@H]2N(C)c3ccccc3[C@@]23C[C@@H](CO)N(C(=O)NCCBr)C3=N1,-,?,-,.,-,-,.,.,.,.,.,.,.
CC(NC(=O)c1sc2cc([N+](=O)[O-])ccc2c1Cl)C(C)(C)C (configuration not stated),-,-,-,-,-,15,98,-,65,-,41,-,16
COc1ccc(CCC(=O)NCc2cn3ccccc3n2)cc1,-,?,-,.,-,-,.,.,.,.,.,.,.
COc1ccccc1CNC(=O)CCSCc1cccc(Cl)c1,145.8[activator],-,-,-,-,-,98.6,-,-,-,-,-,-
COCCCNCCOCCOc1ccc(Cl)cc1C(C)(C)C,-,-,-,-,-,-,.,.,.,.,.,.,.
COc1ccc(/C=C(/C(=O)c2ccc(Cl)cc2Cl)n2cncn2)cc1,-,-,-,-,-,-,.,.,.,.,.,.,.
O=C(CCCCn1c(=O)[nH]c2ccccc2c1=O)NCCc1c[nH]c2ccccc12,-,-,-,-,-,-,.,.,.,.,.,.,.
COc1ccc(-n2nc(C(=O)NCC(=O)Nc3ccccn3)c3ccccc3c2=O)cc1Cl,-,-,167[activator],-,-,-,.,-,-,-,-,-,-
Cc1cc(-c2ccccc2C(=O)NC2CCCCC2)on1,-,?,-,.,-,-,.,.,.,.,.,.,.
Cc1ccc(/C=C2/SC(=O)NC2=S)o1,-,-,-,-,-,-,.,.,.,.,.,.,.
CCN1/C(=C/C(C)=C/c2sc3ccccc3[n+]2CC)Sc2ccccc21,53.2,-,-,-,-,-,56.8,-,-,-,-,-,-
CC(C)(C)OC(=O)N[C@@H](Cc1ccccc1)[C@H](O)c1ccco1,-,?,-,.,-,-,.,.,.,.,.,.,.
COc1ccc2c(c1)c1nc(SCC(C)C)n(CCO)c(=O)c1n2C,48.5,42.5,40.9,-,-,-,.,-,-,-,-,-,-
CCOC(=O)C(NC(C)=O)(Nc1ccc(F)cc1)C(F)(F)F (configuration not stated),-,205[activator],-,-,260,-,138,-,-,-,-,-,-
